M1 PAM: human M1 muscarinic receptor positive allosteric modulators, primary screen, CHO-K1 cells, Fluo-8 calcium fluorescence, 1536-well; Muscarinic acetylcholine receptor M1 (Homo sapiens), P11229; CHO-K1 hM1, ACh EC20; 0% = ACh EC20, 100% = maximal ACh; activation, % at 3 µM; 0.088% of 360,000 active; AID 588819, 2011; in the data active means activation above about 19%, passing the limit was not always enough
Target sequence (P11229 whole entry, looked up): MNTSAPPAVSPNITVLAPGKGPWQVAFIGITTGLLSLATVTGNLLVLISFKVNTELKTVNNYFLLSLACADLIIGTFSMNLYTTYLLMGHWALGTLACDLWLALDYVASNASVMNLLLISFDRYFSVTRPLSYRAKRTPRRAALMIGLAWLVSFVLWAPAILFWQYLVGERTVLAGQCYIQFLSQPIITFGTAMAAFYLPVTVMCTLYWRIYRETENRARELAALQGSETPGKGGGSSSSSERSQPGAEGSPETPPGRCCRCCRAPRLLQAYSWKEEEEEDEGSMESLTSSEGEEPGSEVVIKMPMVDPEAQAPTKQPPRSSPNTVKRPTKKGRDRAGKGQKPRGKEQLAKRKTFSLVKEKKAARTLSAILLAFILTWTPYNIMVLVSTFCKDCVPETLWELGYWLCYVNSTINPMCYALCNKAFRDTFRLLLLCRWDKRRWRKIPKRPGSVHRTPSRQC
CHO-K1 Ca antag: nonselective inhibitor or artifact in parental CHO-K1 cells. ATP-induced calcium, Fluo-8 fluorescence. inhibition, % at 3 µM. 0.6% of 360,000 active. AID 602250;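 active means inhibition above a per-plate cutoff, the plate's mean sample inhibition plus 3 SD, cut at about 24% in these data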;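 further: 0% = DMSO plus EC80 ATP and 100% = DMSO alone without ATP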
CHO-K1 Ca PAM: nonselective calcium activators in parental CHO-K1 cells, primary screen, counter-screen for M1 PAM project, cell-based, Fluo-8 calcium fluorescence, full deck, 1536-well. ATP EC20; 0% at ATP EC20, 100% at ATP max. activation, % at 3 µM. 0.02% of 360,000 active;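 active means activation above the run cutoff, the mean activation of all test compounds plus 3 SD, cut at about 40% in these data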;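 further: peak over basal fluorescence ratio in a 140 s read after ATP addition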
M1 antag: human M1 muscarinic receptor antagonists, primary screen, CHO-K1 cells, Fluo-8 calcium fluorescence, 1536-well; CHO-K1 hM1, ACh EC80 antagonist; inhibition, % at 3 µM; 1.3% of 360,000 active; AID 588852, 2011;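 active means percent inhibition above its own plate's cutoff, namely the mean of that plate's compound wells plus 3 SD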;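 further: peak over basal fluorescence ratio during 140 s after agonist addition; 0% = ACh EC80 plus DMSO and 100% = DMSO alone without agonist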
M1 ag: human M1 muscarinic receptor agonists, primary screen, Fluo-8 calcium fluorescence, CHO-K1 cells, HTS; Muscarinic acetylcholine receptor M1 (Homo sapiens), P11229; CHO-K1 hM1, agonist mode; 0% DMSO, 100% acetylcholine EC100; activation, % at 3 µM; 0.33% of 360,000 active;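 active means activation above the run's mean compound activation plus 3 SD, cut at about 16% in these data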;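 further: peak over basal fluorescence ratio within a 140 s kinetic read after compound addition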
CHO-K1 Ca ag: counter-screen for M1 agonists: effect in parental CHO-K1 cells; activation, % at 3 µM; Fluo-8 calcium fluorescence; scaled to maximal ATP response, vehicle zero; 0.48% of 360,000 active; AID 602248, 2012; in the data active means activation above about 15%;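 further: untransfected CHO-K1 host cells lacking M1 receptor as counterscreen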
* marks the source's active call; other numbers are inactive results. A selection: hits, their analogues and other compounds. The true share with any hit is near 2.3%.

Results for Cc1ccc(-c2nnn(CC(=O)N3CCN(c4ccccc4)CC3)n2)o1 ?
M1 PAM: 30*; CHO-K1 Ca antag: -18; CHO-K1 Ca PAM: 8; M1 antag: -21; M1 ag: 4; CHO-K1 Ca ag: 1

Results for COc1ccc(-c2cc(C(=O)N3CCN(c4ncccn4)CC3)c3ccccc3n2)cc1OC ?
M1 PAM: -8; CHO-K1 Ca antag: 1; CHO-K1 Ca PAM: 1; M1 antag: 25; M1 ag: -3; CHO-K1 Ca ag: 6

How did CC1(c2ccc([N+](=O)[O-])cc2)NC(=O)N(CC(=O)c2ccc3c(c2)OCO3)C1=O (centres undefined) do in these assays?
M1 PAM: 1; CHO-K1 Ca antag: 7; CHO-K1 Ca PAM: -15; M1 antag: -1; M1 ag: 37*; CHO-K1 Ca ag: 30*

How did CSCC[C@H](NC(=O)OC(C)(C)C)C(=O)NCC1CCC(C(=O)N[C@@H](Cc2ccccc2)C(=O)O)CC1 (some centres undefined) do in these assays?
M1 PAM: 8; CHO-K1 Ca antag: -8; CHO-K1 Ca PAM: -3; M1 antag: -12; M1 ag: -3; CHO-K1 Ca ag: 0

What do the screens show for `COc1c2c(c(C)c3c1C(=O)OC3)O[C@@]1(C)CC[C@@]3(O)C(C)(C)OC(=O)CC[C@]3(C)[C@H]1C2`?
M1 PAM: -10; CHO-K1 Ca antag: 14; CHO-K1 Ca PAM: -15; M1 antag: 20; M1 ag: -3; CHO-K1 Ca ag: 0

How did CC(=O)c1cccc(CN2CCCC(C(=O)c3ccc4c(c3)OCO4)C2)c1 (centres undefined) do in these assays?
M1 PAM: -26; CHO-K1 Ca antag: -8; CHO-K1 Ca PAM: 9; M1 antag: 72*; M1 ag: -10; CHO-K1 Ca ag: 2

What do the screens show for `COc1ccc(CCC(=O)OCC(=O)c2ccc(C)cc2)cc1`?
M1 PAM: 11; CHO-K1 Ca antag: -12; CHO-K1 Ca PAM: 21; M1 antag: -14; M1 ag: -10; CHO-K1 Ca ag: 0

What do the screens show for `CC(O)(C#CCN1CCCCC1)c1ccccc1` (centres undefined)?
M1 PAM: -19; CHO-K1 Ca antag: -2; CHO-K1 Ca PAM: -1; M1 antag: 30; M1 ag: -8; CHO-K1 Ca ag: 0

What do the screens show for `CC(=O)Nc1c(Cl)cc2c(c1Cl)Cc1cc(C#N)ccc1-2`?
M1 PAM: 2; CHO-K1 Ca antag: -6; CHO-K1 Ca PAM: 2; M1 antag: -16; M1 ag: -3; CHO-K1 Ca ag: 0

How did O=C(Nc1ccccc1N1CCCC1)c1cc(=O)[nH]c2ccccc12 do in these assays?
M1 PAM: 3; CHO-K1 Ca antag: -6; CHO-K1 Ca PAM: 11; M1 antag: -9; M1 ag: -1; CHO-K1 Ca ag: 2

What do the screens show for `O=C(O)C1OC1(c1ccccc1Cl)c1ccccc1Cl` (centres undefined)?
M1 PAM: 0; CHO-K1 Ca antag: -8; CHO-K1 Ca PAM: -3; M1 antag: -5; M1 ag: -4; CHO-K1 Ca ag: 0

How did O[C@H]1CN(CC2CCCCC2)[C@@H](c2ccc(Cl)cc2)C[C@@H]1n1cc(C2CC2)nn1 do in these assays?
M1 PAM: -15; CHO-K1 Ca antag: -3; CHO-K1 Ca PAM: 10; M1 antag: 37*; M1 ag: -2; CHO-K1 Ca ag: 0

How did CCOCc1nnc(NC(=O)c2ccco2)s1 do in these assays?
M1 PAM: 6; CHO-K1 Ca antag: -8; CHO-K1 Ca PAM: 3; M1 antag: 2; M1 ag: -1; CHO-K1 Ca ag: 0

How did O=C(CNC(=O)c1cccc(Cl)c1)Nc1ccc(F)c(F)c1F do in these assays?
M1 PAM: -4; CHO-K1 Ca antag: 1; CHO-K1 Ca PAM: 1; M1 antag: 7; M1 ag: -7; CHO-K1 Ca ag: 1

Results for COc1cn(-c2ccccc2)nc1C(=O)NCc1ccccc1 ?
M1 PAM: 33*; CHO-K1 Ca antag: -16; CHO-K1 Ca PAM: 5; M1 antag: -27; M1 ag: 2; CHO-K1 Ca ag: -1

Results for COc1ccccc1OCC(=O)Nc1ncc(C)s1 ?
M1 PAM: 0; CHO-K1 Ca antag: -4; CHO-K1 Ca PAM: -14; M1 antag: 0; M1 ag: -3; CHO-K1 Ca ag: 0

How did CC(=O)Nc1ccc(/C=N/N2CCCCC2)cc1 do in these assays?
M1 PAM: -15; CHO-K1 Ca antag: 2; CHO-K1 Ca PAM: -5; M1 antag: 13; M1 ag: 35*; CHO-K1 Ca ag: 0

What do the screens show for `Cc1ccc(S(=O)(=O)N2C(=O)CCC2C(=O)O/N=C(\N)c2ccccc2)cc1` (centres undefined)?
M1 PAM: 19; CHO-K1 Ca antag: -5; CHO-K1 Ca PAM: 10; M1 antag: -9; M1 ag: 18*; CHO-K1 Ca ag: 1

How did COc1cc(OC)cc(C(=O)NC(C(=O)NCc2ccccn2)C(C)C)c1 (centres undefined) do in these assays?
M1 PAM: -29; CHO-K1 Ca antag: 11; CHO-K1 Ca PAM: -14; M1 antag: 78*; M1 ag: -9; CHO-K1 Ca ag: 0

Results for CCC1CCCCN1S(=O)(=O)c1ccc(S(=O)(=O)N(Cc2cccs2)C2CC2)cc1 (centres undefined) ?
M1 PAM: -36; CHO-K1 Ca antag: -10; CHO-K1 Ca PAM: 5; M1 antag: 63*; M1 ag: -10; CHO-K1 Ca ag: 2

What do the screens show for `O=C(NCCc1nc2ccccc2[nH]1)c1ccc(Cl)c([N+](=O)[O-])c1`?
M1 PAM: -27; CHO-K1 Ca antag: 9; CHO-K1 Ca PAM: 19; M1 antag: 29*; M1 ag: -8; CHO-K1 Ca ag: 3

What do the screens show for `CCNc1ccc(C(=O)OCC(=O)Nc2cc(C)on2)cc1[N+](=O)[O-]`?
M1 PAM: -1; CHO-K1 Ca antag: -2; CHO-K1 Ca PAM: 2; M1 antag: 5; M1 ag: -3; CHO-K1 Ca ag: -1

Results for O=C(Nc1nnc(-c2ccccc2Cl)o1)c1ccco1 ?
M1 PAM: 3; CHO-K1 Ca antag: -1; CHO-K1 Ca PAM: 5; M1 antag: 0; M1 ag: -4; CHO-K1 Ca ag: 0

How did O=C(c1cc(-c2cccs2)nn1-c1ccccc1)N1CCN(S(=O)(=O)c2ccccc2)CC1 do in these assays?
M1 PAM: -12; CHO-K1 Ca antag: 2; CHO-K1 Ca PAM: -2; M1 antag: 28*; M1 ag: -6; CHO-K1 Ca ag: 4

High-throughput results as filed in PubChem.
